SMILES strings stand for the structures. In all, about 350,000 compounds went through this assay and about 2,700 (0.77%) were called active.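 How the source made its calls: active means inhibition reaching at least a set limit at 20 µM in the primary screen (cut at about 59% in these data); inactive means the rest.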 The full list was thinned out, with actives kept by preference.

The source of these data is PubChem BioAssay AID504690 (Sanford-Burnham Center for Chemical Genomics, 2011).

The test system of this assay is glucose-6-phosphate dehydrogenase-6-phosphogluconolactonase (Plasmodium falciparum 3D7). The assay can be described thus: PfG6PD enzyme inhibitors, primary screen, biochemical, fluorescence intensity, uHTS (AID 504690).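 Further: 0% = DMSO wells with substrate and 100% = DMSO wells lacking glucose-6-phosphate.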 The following applies: PfGluPho enzyme, NADPH resazurin-diaphorase fluorescence; at 20 µM; active compounds read high. A general note: Alamar Blue is a resazurin reagent that responds to reducing activity.
As for `CCOc1ccc(/C(O)=C2\C(=O)C(=O)N(c3ccc(OC)cc3)C2c2ccccc2[N+](=O)[O-])cc1` (stereo not given), the inhibition (in general, the change of the read-out against control, counted positive when it falls) was -3.26% (inactive).

Turning to `CS(=O)(=O)Nc1cccc(-c2cn3ccccc3n2)c1`, the inhibition is -10.9% (inactive).

Take `CCOC(=O)C(=Cc1ccccc1OC)C(=O)OCC`: the inhibition is -10.6% (inactive).

`CN1CCN(c2ccc(NC(=O)c3ccc4c(c3)OCCO4)cc2Cl)CC1`: the inhibition was 68.3% (active).

Consider `COc1ccc(NC(=O)c2sc(N3CCOCC3)nc2-c2ccccc2)c(OC)c1`, for which the inhibition is 7.35% (inactive).

Take `Cc1cccc(C)c1NC(=O)CNC(=O)c1c(C)nn(-c2ccccc2)c1C`: the inhibition is -4.32% (inactive).

On to `Cc1ccc(C(=O)/C=C/c2c(C)nn(-c3ccccc3)c2Cl)cc1`, for which the inhibition is 71.4% (active).

Consider `C#CCOCCOCCOCCNc1nc(N2CCN(C(=O)CCCCCCCCCCNC(=O)Cn3cc(CCCCCN)nn3)CC2)nc(N2CCN(C(=O)CCCCCCCCCCNC(=O)[C@H](CO)n3cc(CCCSC)nn3)CC2)n1`, for which the inhibition was 60% (active).

For the compound `O=C(NCc1cccnc1)c1ccc(CS(=O)(=O)c2ccc(Br)cc2)o1`, the inhibition is -4.96% (inactive).

With `CC1(OC(=O)C2CCCC2)C(=O)C=C2C=C(c3ccc(C#N)cc3)OC=C2C1=O` (stereo not given), the inhibition was 23% (inactive).

As for `CC(=O)c1c(C)[nH]c(=S)c(C#N)c1-c1ccc(F)cc1`, the inhibition was 36.1% (inactive).

Take `O=C(Nc1ccc(N2CCOCC2)c(Cl)c1)c1ccc(S(=O)(=O)N2CCOCC2)cc1`: the inhibition is 0.32% (inactive).

Turning to `O=C(CSc1nnc(CN2CCCC2)n1-c1ccc(F)cc1)c1ccc2c(c1)OCO2`, the inhibition was 8.99% (inactive).

Consider `O=C(Cc1ccsc1)N1CCN(S(=O)(=O)c2cc(C(F)(F)F)cc(C(F)(F)F)c2)CC1`, for which the inhibition was 9.01% (inactive).

With `O=[N+]([O-])c1c(NCCO)cc(Sc2nc3ccccc3s2)c2nonc12`, the inhibition is 89.2% (active).

As for `Cc1cc(C)n2nc(CNS(=O)(=O)c3c(F)c(F)c(F)c(F)c3F)nc2n1`, the inhibition was -12.8% (inactive).

Take `CCOC(=O)c1c(C)nn(-c2ncccc2NC(=O)CCC(=O)O)c1C`: the inhibition is -27.7% (inactive).

In the case of `COC(=O)c1sc(N2CCN(Cc3ccccc3)CC2)nc1N`, the inhibition is -11.2% (inactive).

With `Cc1ccc(S(=O)(=O)N2CCCCC2)cc1C(=O)N1CCN(CCO)CC1`, the inhibition was -1.65% (inactive).

In the case of `Cn1c(-c2sc3cc(C(F)(F)F)cnc3c2-c2ccccc2)n[nH]c1=S`, the inhibition is 27.8% (inactive).

`O=C(C1CC(=O)N(C2CCCCC2)C1)N1CCN(c2ccccc2)CC1` (stereo not given): the inhibition is 1.77% (inactive).

Take `CN(C)S(=O)(=O)c1ccc(Cl)c(NC(=O)COC(=O)CC(NC(N)=O)c2ccc(Cl)cc2)c1` (stereo not given): the inhibition is -3.62% (inactive).

For `O=C(Nc1ccc(S(=O)(=O)Nc2nccs2)cc1)c1cccc(S(=O)(=O)N2CCOCC2)c1`, the inhibition is -1.66% (inactive).

Take `Cc1cc(OCC(=O)Nc2nccs2)c2c(C)c(C)c(=O)oc2c1`: the inhibition was 0.15% (inactive).

With `CCOC(=O)c1sc(NC(=O)CSc2nc(C)cc(C(F)(F)F)n2)c(C#N)c1C`, the inhibition is 60.4% (active).

Consider `COCC(=O)Nc1c(I)c(C(=O)NCC(O)CO)c(I)c(C(=O)N(C)CC(O)CO)c1I` (stereo not given), for which the inhibition was -11% (inactive).

For the compound `COc1ccc(-c2c(C)cc3oc(=O)cc(-c4ccccc4)c3c2C)cc1C=O`, the inhibition is 1.07% (inactive).

For `Cc1cc(C)n(Cc2cnc(N3CCOCC3)s2)n1`, the inhibition was 2.1% (inactive).

`Cc1ccnc(-n2sc3ccccc3c2=O)n1`: the inhibition is 97% (active).

Consider `Cc1ccc(NCc2n[nH]c(=S)n2-c2ccccc2)cc1Cl`, for which the inhibition is 17.7% (inactive).

On to `CC(=O)N(C1=C(Cl)C(=O)c2ccccc2C1=O)c1ccc(C(=O)O)cc1`, for which the inhibition was 120% (active).

Regarding `CC(C)(C)c1nnc(NC(=O)C2c3ccccc3Oc3ccccc32)s1`, the inhibition is 77.4% (active).

As for `CC(OC(=O)CCc1nc(=O)c2ccccc2n1C)C(=O)NCc1ccc2c(c1)OCO2` (stereo not given), the inhibition was 5.1% (inactive).

On to `CC(C)(C)NS(=O)(=O)CC12CCC(CC1=O)C2(C)C` (stereo not given), for which the inhibition was -13.3% (inactive).

For the compound `O=c1c2c(nc3cc(-c4cccc(Cl)c4)[nH]n13)CCCC2`, the inhibition was 75% (active).

Turning to `Cc1ccc(Cc2c(-c3ccccc3)nc3ccc(Cl)cn23)cc1`, the inhibition was 37.4% (inactive).

Consider `COc1cccc(-n2c(=S)sc3c(=O)n(-c4ccccc4C)c(SCC(=O)O)nc32)c1`, for which the inhibition is -2.42% (inactive).

As for `CC[C@]12c3[nH]c4cc(CCC(=O)N(C)C)ccc4c3CCN1C(=O)[C@@H](CC(=O)NCC13CC4CC(CC(C4)C1)C3)C[C@@H]2C(=O)N1CCN(C(=O)C2CC2)CC1`, the inhibition is 0.29% (inactive).

`CN(Cc1ccco1)S(=O)(=O)c1nnc(NC(=O)c2ccccc2)s1`: the inhibition is 58.2% (inactive).

As to `CNN/C(N=Cc1ccc([N+](=O)[O-])s1)=N\S(=O)(=O)c1cc(C)c(Cl)cc1SCc1ccccc1`, the inhibition was 5.23% (inactive).

As for `NC(=O)c1c(Nc2nc3c(F)cccc3s2)sc2c1CCCC2`, the inhibition was 63.4% (active).

On to `S=C(c1ccc(-c2ccccc2)o1)N1CCCCC1`, for which the inhibition is 52.2% (inactive).

Consider `O=C(NC1CCCC1)C(c1ccc(N2CCOCC2)cc1)N(C(=O)c1ccco1)c1ccccc1F` (stereo not given), for which the inhibition was 1.31% (inactive).

For `O=C(CCC(=O)OCC(F)(F)C(F)F)NCc1ccccc1`, the inhibition was 1.98% (inactive).

For `COc1ccc2cc(-c3[nH]ncc3CNCCn3nc(C)cc3C)ccc2c1`, the inhibition is -4.25% (inactive).

For the compound `C=CCc1ccccc1OCC(=O)N/N=C/c1ccccc1OCC`, the inhibition is 105% (active).

For the compound `CN(Cc1nc(-c2cnccn2)no1)Cc1n[nH]c2c1CCCCC2`, the inhibition was -10.5% (inactive).

On to `CCOC(=O)CSc1nnc(NC(=O)c2cccc(S(=O)(=O)N3CCCC3)c2)s1`, for which the inhibition was -21.8% (inactive).

Consider `O=C(COc1ccccc1)Nc1nonc1NC(=O)COc1ccccc1`, for which the inhibition was 71.2% (active).

`CCCCNS(=O)(=O)c1ccc(S(=O)(=O)n2cnc3ccccc32)cc1`: the inhibition was -0.9% (inactive).

Consider `COc1ccc(Nc2ncc(F)c(N3CCOCC3)n2)cc1`, for which the inhibition was -2.57% (inactive).

`CCc1cccc(C)c1NS(=O)(=O)c1cc(Br)cnc1N`: the inhibition is -9.37% (inactive).

Take `CCOC(=O)C1=C(c2ccc(OC)cc2)C(=O)c2ccccc2C1=O`: the inhibition was 101% (active).

`Cc1cc(Nc2ccc(Br)cc2)nc2ccccc12`: the inhibition was 86.8% (active).

As to `COc1ccc(CCn2c(NCCCN3CCOCC3)nc3c2c(=O)[nH]c(=O)n3C)cc1`, the inhibition was 5.12% (inactive).

On to `COc1ccc(Cl)cc1NC(=O)CN(C)C(=O)c1cc2ccccc2cc1OC`, for which the inhibition is 11.4% (inactive).

Regarding `CC1CCC2(CC1)NC(=O)N(CC(=O)c1ccc3c(c1)OCO3)C2=O` (stereo not given), the inhibition is 6.6% (inactive).

Consider `Cc1ccc(-n2ncc(C(=O)NC3CC3)c2C2CCN(C(=O)OC(C)(C)C)CC2)c(C)c1`, for which the inhibition was -21.1% (inactive).

For `O=C(O)C1CCN(C(=O)OCc2ccccc2)CC1`, the inhibition was -0.22% (inactive).

For the compound `CC1(C)NC(=O)N(CC(=O)N2CCN(S(=O)(=O)c3ccccc3F)CC2)C1=O`, the inhibition is -13.8% (inactive).

For the compound `CCc1cccc(NC(=S)N(CCN(C)C)C2CCN(C(C)C)CC2)c1`, the inhibition is -1.59% (inactive).

Regarding `CCN(CC)c1ccc2oc(=O)c(C)nc2c1`, the inhibition was 94.1% (active).

As for `COc1ccc(NC(=O)CCC(=O)Nc2nnc(C3CCCCC3)s2)cc1`, the inhibition is -7.47% (inactive).

Turning to `O=C(CCn1nnc2ccccc21)OCC(=O)c1ccc([N+](=O)[O-])cc1`, the inhibition was 59.2% (active).

Consider `O=C1CC(C(F)(F)C(F)(F)C(F)(F)C(F)(F)F)=Nc2ccccc2N1`, for which the inhibition is 6.19% (inactive).

Turning to `CC(Sc1nnc(COc2ccccc2)n1-c1ccccc1)C(=O)O` (stereo not given), the inhibition is -12.2% (inactive).

As to `CN(C)C(=O)N=NC(=O)N(C)C`, the inhibition was 62.4% (active).

Consider `COc1ccc2oc(=O)cc(CN3CCOCC3)c2c1`, for which the inhibition was -5.99% (inactive).

Take `O=C(N/N=C\c1cccnc1)c1cc(-c2ccccc2)nc2c(Cl)cccc12`: the inhibition was 8.75% (inactive).

On to `CCOc1[nH]n(-c2ccc(Cl)cc2)c(=O)c1C=Nc1ccc(O)cc1`, for which the inhibition was -1.23% (inactive).

Take `CCN1CCN(CCNC(=O)c2ccc3c(c2)NC(=O)/C(=C\c2cccc(Cl)c2)S3)CC1`: the inhibition is 2.78% (inactive).

`COc1ccc(Cl)cc1NC(=O)CN(C)C(=O)CCCc1c[nH]c2ccccc12`: the inhibition is 78.4% (active).

For `COc1ccc(Cl)cc1NC(=O)CN(C)C(=O)CNC(=O)C12CC3CC(CC(C3)C1)C2`, the inhibition was -2.93% (inactive).

In the case of `COc1ccc(Cc2nnnn2CC(=O)O)cc1`, the inhibition was -4.83% (inactive).

Turning to `CCC(C)C(=O)Nc1cc([N+](=O)[O-])ccc1Cl` (stereo not given), the inhibition is -12.1% (inactive).

As for `CC(C)C(c1nnnn1C1CCCCC1)N1CCN(C(=O)c2ccco2)CC1` (stereo not given), the inhibition was -12.7% (inactive).

With `COc1ccc(OC)c(/C=C/C(=O)c2ccc3c(c2)OCO3)c1`, the inhibition was 2.18% (inactive).

Take `COc1ccc(-c2cc(C)nc3nc(N)nn23)cc1`: the inhibition was -2.23% (inactive).

With `CC(=O)c1cccc(NC(=O)COc2ccc(S(=O)(=O)N3CCOCC3)cc2)c1`, the inhibition was 3.48% (inactive).

Turning to `COc1cccc(-n2c(=S)sc3c(=O)n(-c4ccccc4OC)c(SCC4OCCO4)nc32)c1`, the inhibition is 22.9% (inactive).

Regarding `CCC(=O)N1CCC(C(N)=O)(N2CCCCC2)CC1`, the inhibition is -1.08% (inactive).

For the compound `O=C(NCc1cccc(CNC(=O)Nc2cccc(O)c2)c1)Nc1cccc(O)c1`, the inhibition was 11% (inactive).

As to `COc1ccc(CCn2c(NN=C3CCCC3)nc3c2c(=O)[nH]c(=O)n3C)cc1`, the inhibition was 77.3% (active).

As for `Cc1nc(N2CCOCC2)sc1C(=O)NN`, the inhibition was 61.7% (active).

Regarding `COc1ccc(Nc2ncnc3sc(C)cc23)cc1`, the inhibition was 4.18% (inactive).

In the case of `CCc1ccc(NC(=O)C(=O)NNC(=O)c2cccs2)cc1`, the inhibition was -15.6% (inactive).

As to `O=C(c1ccc(NS(=O)(=O)c2ccc3[nH]c(=O)[nH]c3c2)cc1)N1CCCCC1`, the inhibition is -7.11% (inactive).

For the compound `O=C(CN(CC1CCCO1)C(=O)CNS(=O)(=O)c1ccc(F)cc1)NCc1ccco1` (stereo not given), the inhibition is 9.81% (inactive).

Consider `Cc1ccc(-n2c(N)c(C(=O)N3CCOCC3)sc2=S)c(C)c1`, for which the inhibition was -1.21% (inactive).

In the case of `Cc1ccc(OCC(=O)NC(C)c2ccccc2)c([N+](=O)[O-])n1` (stereo not given), the inhibition is -11.2% (inactive).

For the compound `Cc1ccc(C)c(NS(=O)(=O)c2c(C)[nH]c(C)c2C(=O)N2CCCCC2)c1`, the inhibition was -16.2% (inactive).

On to `Clc1ccc(Nc2ccc3ccccc3n2)cc1`, for which the inhibition was 31.9% (inactive).

`CC(C)NC(=O)/C(C#N)=C\c1ccc(N(C)C)c(Br)c1`: the inhibition was -1.04% (inactive).

Consider `Fc1ccc(OCc2nn3c(Cn4nnc5ccccc54)nnc3s2)cc1`, for which the inhibition was 57.3% (inactive).

Turning to `CCOC(=O)C1=C(C)c2ccccc2OC1C(=O)OCC` (stereo not given), the inhibition is 4.58% (inactive).
